Here are results for 51 compounds from ChEMBL document CHEMBL3988442, “University of Dundee, Small-Polar-MMV Screening Library” (2021).

The target in experiment [1] is T1, Aspartate--tRNA(Asp/Asn) ligase (Mycobacterium tuberculosis (strain ATCC 25618 / H37Rv)) (UniProt P9WFW3). Also: in the data most compounds retested in dose-response had high values.
T1 sequence (whole entry): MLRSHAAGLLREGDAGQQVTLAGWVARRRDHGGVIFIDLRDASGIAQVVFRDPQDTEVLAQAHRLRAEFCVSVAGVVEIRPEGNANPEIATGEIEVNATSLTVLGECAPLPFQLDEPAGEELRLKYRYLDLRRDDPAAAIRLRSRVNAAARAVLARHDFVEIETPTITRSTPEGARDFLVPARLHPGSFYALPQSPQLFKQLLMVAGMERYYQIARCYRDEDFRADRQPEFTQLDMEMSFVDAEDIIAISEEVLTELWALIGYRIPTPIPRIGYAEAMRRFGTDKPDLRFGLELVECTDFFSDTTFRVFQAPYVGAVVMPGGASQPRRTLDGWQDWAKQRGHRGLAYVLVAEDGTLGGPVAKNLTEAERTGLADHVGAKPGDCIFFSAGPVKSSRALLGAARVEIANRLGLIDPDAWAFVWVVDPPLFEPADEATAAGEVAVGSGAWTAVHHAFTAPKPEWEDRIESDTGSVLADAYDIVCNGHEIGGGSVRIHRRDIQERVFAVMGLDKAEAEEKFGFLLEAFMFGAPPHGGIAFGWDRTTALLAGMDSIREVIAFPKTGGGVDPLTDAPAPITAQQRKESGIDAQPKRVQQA
The experiment can be described thus: Assay for Asp RNA synthetase-1 from Mycobacterium tuberculosis. The experiment is classed as functional. Particulars: 30 µM. Also on record: scale not given: direction of the effect not stated beside the values.

Experiment [2] has as its target Shiga toxin 2 (Escherichia coli O157:H7) (UniProt P09385+P09386). Briefly: E. coli 0.157:H7 Shiga Toxin SOP - stx2 screening assay. Format: functional. Also on record: scale not given: direction of the effect not stated beside the values. The conditions noted are these: 30 µM.

Consider `O=C(Cn1cc(I)cn1)N1CCc2ccccc2C1`, for which the Percent Effect is 2.67% in experiment [1] and -31% in experiment [2].

For `COc1cccc(C(=O)NS(=O)(=O)c2cccc(C#N)c2)c1OC`, the Percent Effect in experiment [1] came to 0.0291%; in experiment [2], 2.55%.

For the compound `CC(C)Nc1ccc2nc(C3CCN(C(C)C)CC3)nn2c1`, the figures for the Percent Effect in experiment [1] and in experiment [2] were -0.549% and -8.89%, respectively.

Take `CCc1nc(CN2CCN(C(=O)c3cnccn3)CC2)cs1`: the Percent Effect in experiment [1] is -2.04%; in experiment [2], -21.2%.

Regarding `OC(CN1CCOCC1)c1ccc(OC(F)(F)F)cc1` (configuration not stated), the Percent Effect in experiment [1] is -1.62%; in experiment [2], 13.6%.

As for `CCCn1nc2c(cc1=O)CN(CCS(C)(=O)=O)CC2`, the Percent Effect in experiment [1] amounted to 5.96%; in experiment [2] it was 0.931%.

In the case of `Cn1ccc(NC(=O)Cc2cccc(F)c2)n1`, the Percent Effect in experiment [1] was 3.36%; in experiment [2], -9.92%.

For `O=C(Nc1cccc(Cl)c1)c1nn(C2CCS(=O)(=O)C2)c2c1CCCC2` (configuration not stated), the figures for the Percent Effect in experiment [1] and in experiment [2] were 6.98% and 5.07%, respectively.

As for `CCCOc1cccc(CNC(=O)CN2CCN(C)CC2C)c1` (configuration not stated), the Percent Effect in experiment [1] is 2.62%; in experiment [2], -7.72%.

Regarding `CN(C(=O)C1CCCCC1)[C@@H]1CCC[C@@H](N2CCOCC2)[C@@H]1O`, the Percent Effect in experiment [1] is 0.61%; in experiment [2] it was -11.6%.

Turning to `Cc1ccccc1N1CC2(CCN(S(=O)(=O)c3cccs3)C2)CC1=O` (configuration not stated), the Percent Effect in experiment [1] was 0.41%; in experiment [2] it was -0.82%.

As to `CNC(=O)C1Cn2ccnc2C2(CCN(Cc3cccnc3)CC2)O1` (configuration not stated), the Percent Effect in experiment [1] was -0.0764%; in experiment [2], 3.87%.

In the case of `CCc1nc(C2CCCN(C(=O)CCn3ccccc3=O)C2)no1` (configuration not stated), the Percent Effect in experiment [1] was -0.767%; in experiment [2], 7.71%.

With `CCOCC(=O)NC1(c2cccc(Br)c2)CC1`, the Percent Effect in experiment [1] was 1.26%; in experiment [2], -5.68%.

With `O=C(NCc1ccc(F)cc1)N1CCC(C2OCCO2)CC1`, the Percent Effect in experiment [1] was 3.59%; in experiment [2], 1.94%.

Turning to `Cc1nc(N2CCOCC2)nc2c1CCN(Cc1cccnc1)CC2`, the Percent Effect is 2.91% in experiment [1] and -7% in experiment [2].

As for `Cn1nc(CNC(=O)c2ccc(Cl)cc2)c2c1CCOC2`, the Percent Effect in experiment [1] is 2.4%; in experiment [2], -5.64%.

For the compound `Cn1cc(CN2CCOCC3(C2)CN(c2ccccc2)C(=O)CO3)cn1` (configuration not stated), the Percent Effect in experiment [1] stood at 5.42%; in experiment [2] it was 4.18%.

Regarding `CNc1ccc(CC2CCCN(C(=O)c3cnc(C)nc3)C2)nn1` (configuration not stated), the Percent Effect in experiment [1] is 1.57%; in experiment [2] it was -10.7%.

For the compound `O=C([C@@H]1C[C@@H]2CCN(CCc3ccccc3)C[C@H]2O1)N1CCCC1`, the Percent Effect is -0.868% in experiment [1] and -14.6% in experiment [2].

Turning to `Cc1cnc(C(=O)N2CCc3ncnc(C)c3CC2)cn1`, the Percent Effect in experiment [1] is 0.251%; in experiment [2], -27.4%.

Turning to `Cc1noc(C(C)N2CCN(CCCN3CCCC3=O)CC2)n1` (configuration not stated), the figures for the Percent Effect in experiment [1] and in experiment [2] were 0.409% and 4.39%, respectively.

In the case of `CNC(=O)c1cc2c(nc1NCC1CC1)CCN(c1ccncn1)CC2`, the Percent Effect was -4.09% in experiment [1] and -30.7% in experiment [2].

Regarding `O=C(Nc1ccccc1F)N1CCN(Cc2noc(C3CC3)n2)CC1`, the Percent Effect in experiment [1] is 1.99%; in experiment [2], -11.6%.

Turning to `O=C(NCc1ccco1)c1nn(C2CCS(=O)(=O)C2)c2c1CCCC2` (configuration not stated), the Percent Effect in experiment [1] is -2.28%; in experiment [2], 8.96%.

As to `COC(=O)c1cccc(C(=O)N2CCN(c3ccccc3F)CC2)n1`, the figures for the Percent Effect in experiment [1] and in experiment [2] were -0.801% and -16.2%, respectively.

With `CCc1nnc2n1CCN(Cc1nc(-c3ccoc3)no1)C2`, the results for the Percent Effect in experiment [1] and in experiment [2] were -5.61% and -17.8%, respectively.

Consider `Cc1cc(NC(=O)NCc2cccnc2OC(C)C)n(C)n1`, for which the results for the Percent Effect in experiment [1] and in experiment [2] were 5.63% and -9.92%, respectively.

With `CCn1c(Cn2cncn2)nnc1C1CCN(Cc2ccncc2)CC1`, the Percent Effect in experiment [1] was 4.98%; in experiment [2], 0.0626%.

Take `CN(C)C(=O)c1ccc(CNC(=O)NCCN(C)C2CCCC2)cc1`: the Percent Effect came to 1.57% in experiment [1] and 14.3% in experiment [2].

For `Cc1nc(Nc2nnc(C)s2)cc(C2CCCN2C)n1` (configuration not stated), the Percent Effect in experiment [1] was 2.4%; in experiment [2], -26.6%.

Consider `COc1ccc(NC(=O)NCC(O)c2ccc(F)cc2F)c(OC)c1` (configuration not stated), for which the Percent Effect is 1.18% in experiment [1] and -4.16% in experiment [2].

Take `CCc1ncncc1C(=O)N1CCN(Cc2ccco2)CC1`: the values for the Percent Effect in experiment [1] and in experiment [2] were 3.68% and 8.73%, respectively.

Take `O=C(NCc1ccco1)[C@@H]1CCO[C@@H]2CCN(c3ccncn3)C[C@H]21`: the figures for the Percent Effect in experiment [1] and in experiment [2] were 1.19% and -15.1%, respectively.

In the case of `Cc1nnc2n1CCN(CCS(=O)(=O)c1ccccc1)C2`, the figures for the Percent Effect in experiment [1] and in experiment [2] were -4.37% and -6.96%, respectively.

In the case of `Cc1oc(C)c(C(=O)NCc2cccc(NC(=O)CN(C)C)c2)c1C`, the Percent Effect was -5.4% in experiment [1] and -39.7% in experiment [2].

On to `CN(C)CC1CN(Cc2nnc(-c3ccccc3Cl)o2)CCO1` (configuration not stated), for which the Percent Effect is -1.66% in experiment [1] and -41.7% in experiment [2].

For the compound `O=C1CC(c2ccc(C(=O)O)cc2)c2ncn(-c3ccccc3)c2N1` (configuration not stated), the Percent Effect is 19.5% in experiment [1] and -25.4% in experiment [2].

As to `O=C(CCO)N1CCOC2(CCCN(C(=O)c3ccco3)C2)C1` (configuration not stated), the Percent Effect in experiment [1] is -4.34%; in experiment [2], -15.2%.

Turning to `O=C(COc1cccc2c1CCC2=O)NCCSc1ccccc1`, the Percent Effect is 3.02% in experiment [1] and -30.6% in experiment [2].

`O=C(Cc1ccc2c(c1)CCO2)N1CCCCC1Cn1cccn1` (configuration not stated): the Percent Effect in experiment [1] was -2.75%; in experiment [2], -6.84%.

Regarding `CN(C)C(=O)CCCNC(=O)C(c1cccc(F)c1)N(C)C` (configuration not stated), the figures for the Percent Effect in experiment [1] and in experiment [2] were -1.57% and -24.8%, respectively.

As for `Cc1nccn1C1CCCN(C(=O)c2cc3ccccc3[nH]2)C1` (configuration not stated), the Percent Effect in experiment [1] is 0.714%; in experiment [2], 0.146%.

Regarding `CN1N=C(C(=O)NCc2ccc3c(c2)CCCN3C)CCC1=O`, the figures for the Percent Effect in experiment [1] and in experiment [2] were -4.96% and -42.9%, respectively.

As for `CN(Cc1cnn(C)c1)C(=O)NC1CCC(O)CC1` (configuration not stated), the values for the Percent Effect in experiment [1] and in experiment [2] were -5.01% and 12%, respectively.

Turning to `CC(C)C(=O)NCCNc1nccc(-c2cc(C(=O)O)ccn2)n1`, the Percent Effect in experiment [1] is 0.977%; in experiment [2] it was -4.31%.

Consider `CN(C)C(=O)N1CCN(C(=O)C(c2ccccc2F)N(C)C)CC1` (configuration not stated), for which the values for the Percent Effect in experiment [1] and in experiment [2] were 0.752% and -3.65%, respectively.

Turning to `CCC(=O)N1CCC(Cc2nccnc2Nc2ccccn2)CC1`, the Percent Effect in experiment [1] was -0.309%; in experiment [2] it was 11.3%.

`O=C(CCc1cscn1)N1CCCC(c2ccn[nH]2)C1` (configuration not stated): the Percent Effect in experiment [1] is -1.82%; in experiment [2], 5.88%.

For `CNc1cc(C2CCCN2C(=O)c2ccc3oc(=O)n(C)c3c2)ccn1` (configuration not stated), the Percent Effect in experiment [1] was 4.04%; in experiment [2], 7%.

As to `CN(Cc1cccc(F)c1)S(=O)(=O)N1CCOCC1`, the Percent Effect in experiment [1] is -3.02%; in experiment [2] it was 3.45%.
